From PubChem BioAssay AID1159580 (chemical genetic matrix, 2015)
“And” between values parts separate entries of the source, which are not always exact repeats. Equal values may be shown once. Hit rate of the full screen: of about 5,500 compounds, about 2,000 (36%) were called active. About 18% were inconclusive and are not listed. No stated cut-off is given here; in the data, active means normalized growth mostly below about 0.91 (no sharp cut-off); inconclusive means no clear call, values can overlap the other calls; inactive means mostly above about 0.92. The list shows a part of the results.

Experiment: chemical genetic growth profiling, strain panel (AID 1159580);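 further: tested at 20 µM; growth read once vehicle control cultures reached saturation at 30 °C; 1 = growth at the plate median or of vehicle wells; lower values mean less growth of the strain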
Conditions: S. cerevisiae deletion strains, growth OD

Measured: normalized growth

CC[n+]1c(-c2ccccc2)c2cc(N)ccc2c2ccc(N)cc21
active: locus YAL013W, strain DEP1, hits give low values 0.879 | locus YCL029C, strain bik1, hits give low values 0.664 | locus YDL035C, strain GPR1, hits give low values 0.703 | locus YDL134C, strain PPH21, hits give low values 0.776 | locus YDL185W, strain tfp1, hits give low values 0.853 | locus YDR101C, strain arx1, hits give low values 0.886 | locus YDR162C, strain NBP2, hits give low values 0.706 | locus YDR318W, strain mcm21, hits give low values 0.885 | locus YDR388W, hits give low values 0.859 | locus YDR502C, strain sam2, hits give low values 0.801 | locus YEL061C, strain CIN8, hits give low values 0.766 | locus YER167W, strain BCK2, hits give low values 0.756 | locus YGL078C, strain dbp3, hits give low values 0.898 | locus YGL086W, strain mad1, hits give low values 0.856 | locus YGL248W, strain PDE1, hits give low values 0.845 | locus YGR135W, strain pre9, hits give low values 0.872 | locus YHR030C, strain SLT2, hits give low values 0.906 and 0.85 | locus YHR079C, strain IRE1 (second series), hits give low values 0.857 | locus YHR079C, strain IRE1, hits give low values 0.832 | locus YHR129C, strain ARP1, hits give low values 0.895 | locus YHR200W, strain rpn10, hits give low values 0.864 | locus YIL066C, strain RNR3, hits give low values 0.827 | locus YIL073C, strain SPO22, hits give low values 0.662 | locus YIL125W, strain kgd1, hits give low values 0.88 | locus YIR030C, strain dcg1, hits give low values 0.889 | locus YJL095W, strain BCK1, hits give low values 0.79 and 0.852 | locus YJL134W, strain LCB3, hits give low values 0.924 | locus YJL168C, strain set2, hits give low values 0.915 | locus YJL187C, strain SWE1 (second series), hits give low values 0.819 | locus YJR043C, strain POL32, hits give low values 0.687 | locus YJR066W, strain TOR1, hits give low values 0.773
inactive: locus YAL021C, strain ccr4, hits give low values 0.918 | locus YAL026C, strain drs2, hits give low values 0.966 | locus YAL030W, strain snc1, hits give low values 0.971 | locus YBL061C, strain skt5, hits give low values 0.974 | locus YBR009C, strain hhf1, hits give low values 0.966 | locus YBR021W, strain FUR4, hits give low values 1.06 | locus YBR023C, strain chs3, hits give low values 0.979 | locus YBR171W, strain sec66, hits give low values 0.977 | locus YBR229C, strain ROT2, hits give low values 0.952 | locus YBR231C, strain swc5, hits give low values 0.966 | locus YBR279W, strain paf1, hits give low values 0.947 | locus YCL011C, strain gbp2, hits give low values 0.981 | locus YCL016C, strain dcc1, hits give low values 0.943 | locus YCL069W, strain vba3, hits give low values 0.959 | locus YCR088W, strain abp1, hits give low values 0.954 | locus YDL005C, strain med2, hits give low values 0.99 | locus YDL040C, strain nat1, hits give low values 0.969 | locus YDL074C, strain BRE1, hits give low values 0.822 | locus YDL101C, strain DUN1, hits give low values 0.93 | locus YDL192W, strain arf1, hits give low values 0.922 | locus YDR001C, strain nth1, hits give low values 0.953 | locus YDR069C, strain doa4, hits give low values 0.974 | locus YDR137W, strain rgp1, hits give low values 0.997 | locus YDR159W, strain sac3, hits give low values 1.02 | locus YDR195W, strain ref2 1.04 | locus YDR297W, strain sur2, hits give low values 0.954 | locus YDR334W, strain swr1, hits give low values 0.957 | locus YDR335W, strain msn5, hits give low values 0.983 | locus YDR392W, strain spt3, hits give low values 0.965 | locus YEL003W, strain gim4, hits give low values 0.956 | locus YEL037C, strain rad23, hits give low values 0.965 | locus YEL061C, strain CIN8 (second series), hits give low values 0.946 | locus YER015W, strain faa2, hits give low values 0.97 | locus YER016W, strain bim1, hits give low values 0.953 | locus YER110C, hits give low values 0.967 | locus YER111C, strain swi4, hits give low values 0.939 | locus YER155C, strain BEM2 (second series), hits give low values 0.939 | locus YER155C, strain BEM2, hits give low values 0.937 | locus YFR010W, strain ubp6, hits give low values 0.97 | locus YGL167C, strain pmr1, hits give low values 0.986 | locus YGL173C, strain kem1, hits give low values 0.96 | locus YGL227W, strain vid30, hits give low values 0.975 | locus YGL240W, strain doc1, hits give low values 1.01 | locus YGL253W, strain hxk2, hits give low values 0.94 | locus YGR252W, strain gcn5, hits give low values 0.94 | locus YHR013C, strain ard1, hits give low values 0.988 | locus YHR027C, strain rpn1, hits give low values 0.954 | locus YHR094C, strain hxt1, hits give low values 0.925 | locus YHR142W, strain chs7, hits give low values 0.974 | locus YJL092W, strain hpr5, hits give low values 0.946 | locus YJL095W, strain BCK1 (second series), hits give low values 0.979 | locus YJL115W, strain asf1, hits give low values 0.926 | locus YJL129C, strain trk1, hits give low values 1.08 | locus YJL154C, strain vps35, hits give low values 0.949 | locus YJL164C, strain tpk1, hits give low values 0.963 | locus YJL166W, strain qcr8, hits give low values 0.993 | locus YJL187C, strain SWE1, hits give low values 0.995
